Screening data: PubChem BioAssay, National Center for Advancing Translational Sciences (NCATS)
Only some compounds are listed: those with a hit (about 4.7% of all), similar ones and a draw of the others.
D1 potentiator: human D1 dopamine receptor positive modulation. HEK293 TREx D1 cells, calcium flux, dopamine EC20 potentiation. 360,000 compounds, 0.036% hits. potentiation, % at 10 µM. AID 504651. P21728; in the data active = potentiation above about 30%; also: 0% is about no effect
D1 agonist: human D1 receptor agonism; activation, % at 2 µM; P21728; 360,000 compounds, 1% hits; HEK293 T-REx D1 cells, calcium flux, agonist mode; also: 0% is about no effect
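Inducible HEK293 T-REx D1 cells, force-coupled to calcium signalling, were plated at 4000 cells/well with tetracycline and held overnight at 30 C. After no-wash calcium dye loading, compound-evoked calcium rise over 180 s flagged agonists.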
TRHR PAM: allosterically enhances the human TRH receptor; AID 493056; TRHR cells, fluo-8 calcium fluorescence, EC20 TRH enhancement; 360,000 compounds, 0.66% hits; enhancement, % at 2 µM; in the data active = enhancement above about 30%; also: 0% is about no effect
Target sequence (P34981 whole entry, looked up): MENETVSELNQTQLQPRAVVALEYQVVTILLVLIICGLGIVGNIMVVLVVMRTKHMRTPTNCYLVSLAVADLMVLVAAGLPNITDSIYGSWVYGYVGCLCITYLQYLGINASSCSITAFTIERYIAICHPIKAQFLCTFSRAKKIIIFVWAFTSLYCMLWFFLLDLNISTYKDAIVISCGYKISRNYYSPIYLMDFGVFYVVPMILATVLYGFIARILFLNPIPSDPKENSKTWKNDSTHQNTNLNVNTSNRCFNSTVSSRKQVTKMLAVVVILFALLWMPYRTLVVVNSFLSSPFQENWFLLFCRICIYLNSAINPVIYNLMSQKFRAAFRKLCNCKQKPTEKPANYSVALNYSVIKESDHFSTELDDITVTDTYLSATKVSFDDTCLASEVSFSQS
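TRHR-expressing cells loaded with fluo-8 calcium dye were read kinetically (ex 480/em 530) during compound addition, then stimulated with an EC20 of TRH (10 nM final). Enhancement of the Gq-mediated intracellular calcium response was scored.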
TRHR ag: TRH receptor (human) agonism; P34981; TRHR cells, calcium flux fluo-8, FDSS agonist mode; activation, % at 2 µM; 360,000 compounds, 0.18% hits; also: 0% is about no effect
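Steps: seed TRHR cells overnight; add fluo-8 no-wash Ca dye, RT 30 min–1.5 h; record 10 s baseline; pin-transfer compounds; monitor fluorescence 1 cycle/s for the agonist window. Calcium increases flag candidate agonists.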
D1 antagonist: antagonists of human D1 dopamine receptor. activity change, negative = inhibition, % at 10 µM. P21728. HEK293 TREx D1 cells, calcium flux, dopamine EC80; hits give low values. 360,000 compounds, 3.2% hits; in the data active = activity change below about -30%; also: % is scaled to controls: 0 for no effect and ±100 for the full control effect
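Tetracycline-induced HEK293 T-REx cells with force-coupled D1 receptor were loaded with a no-wash calcium dye. Compound was added after a 10 s baseline and read kinetically for 180 s; EC80 dopamine was then added and calcium flux followed another 180 s.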
Numbers without * were called inactive. Rule as the data show it, unless noted: active = activation above about 30%; inactive = the rest.

Screening O=C(COC(=O)c1ccccc1NS(=O)(=O)c1cccs1)NC1CCCCC1 returned D1 potentiator -6, D1 agonist 19, TRHR PAM -1, TRHR ag -1 and D1 antagonist -55*.
O=C(NCC1CCCO1)c1cccc(Oc2ccccc2)c1 (stereo not given) was read as D1 potentiator -1, D1 agonist 1, TRHR PAM -6, TRHR ag 3 and D1 antagonist -3.
`O=C(CN1C(=O)c2ccc([N+](=O)[O-])cc2C1=O)NC1CCS(=O)(=O)C1` (stereo not given) gave D1 potentiator 0, D1 agonist 1, TRHR PAM 2, TRHR ag 0 and D1 antagonist -2.
For Cc1ccccc1-c1noc(-c2ccccc2C(=O)NCC2CCCO2)n1 (stereo not given) the results were D1 potentiator -1, D1 agonist 0, TRHR PAM -7, TRHR ag 0 and D1 antagonist -30*.
Screening Cc1ccc(/C=C/C(=O)Nc2ccc(Oc3ccccc3)cc2)o1 returned D1 potentiator -5, D1 agonist 7, TRHR PAM -5, TRHR ag 0 and D1 antagonist -32*.
COc1cc(NC(=O)c2cc(S(=O)(=O)N3CCC(C)CC3)cn2C)cc(OC)c1OC was read as D1 potentiator -2, D1 agonist -1, TRHR PAM -2, TRHR ag -1 and D1 antagonist 25.
O=C(CN1CCCC1c1cccs1)Nc1cccc(S(=O)(=O)N2CCCC2)c1 (stereo not given) was read as D1 potentiator -1, D1 agonist 5, TRHR PAM -12, TRHR ag -1 and D1 antagonist -4.
Screening COc1ccc(NC(=O)NNC(=O)COc2ccc3ccccc3c2)cc1OC returned D1 potentiator 9, D1 agonist 1, TRHR PAM -6, TRHR ag 0 and D1 antagonist -49*.
Screening O=C(OCn1nnc2ccccc2c1=O)c1cc2ccccc2o1 returned D1 potentiator -5, D1 agonist 2, TRHR PAM -2, TRHR ag 0 and D1 antagonist -32*.
For COc1cccc(C2CC(=O)Nc3cc(OC)c(OC)c(OC)c32)c1OC(C)C (stereo not given) the results were D1 potentiator -4, D1 agonist 1, TRHR PAM -4, TRHR ag 0 and D1 antagonist 6.
For CCOC(=O)[C@@H]1[C@H]2COc3ccccc3[C@@H]2N2C(=O)N(c3ccccc3)C(=O)[C@]12C the results were D1 potentiator -5, D1 agonist 0, TRHR PAM 1, TRHR ag 0 and D1 antagonist -2.
Screening Cc1ccccc1OCCSc1nc2ccc(NC(=O)c3ccccc3)cc2s1 returned D1 potentiator -2, D1 agonist 17, TRHR PAM 15, TRHR ag -2 and D1 antagonist -33*.
Screening CCOC(=O)C(C)N1C(=O)S/C(=C/c2cc(C)n(-c3ccccn3)c2C)C1=O (stereo not given) returned D1 potentiator -2, D1 agonist 1, TRHR PAM 4, TRHR ag 1 and D1 antagonist -45*.
`CCc1ccccc1NC(=O)CN1CCCN(Cc2cc(C)ccc2C)S1(=O)=O` gave D1 potentiator 5, D1 agonist 33*, TRHR PAM -3, TRHR ag 1 and D1 antagonist -11.
`O=c1c2cccnc2n(Cc2ccccc2F)c(=O)n1Cc1ccc(F)cc1` gave D1 potentiator -2, D1 agonist 2, TRHR PAM -6, TRHR ag 0 and D1 antagonist 8.
`O=S(=O)(N/N=C/c1ccc(OC2CSC2)cc1)c1ccccc1` gave D1 potentiator -5, D1 agonist 47*, TRHR PAM 2, TRHR ag -2 and D1 antagonist 11.
CCN1C(=O)/C(=C/C=C2\N(CC)c3cc(S(=O)(=O)N(C)C)ccc3N2c2ccccc2)SC1=S was read as D1 potentiator -3, D1 agonist 83*, TRHR PAM -1, TRHR ag 27 and D1 antagonist 14.
Screening Cc1[nH]c2ccccc2c1/C=N/NC(=O)c1cccs1 returned D1 potentiator 0, D1 agonist 0, TRHR PAM 2, TRHR ag 0 and D1 antagonist -13.
`CCOC(=O)Cc1csc(NS(=O)(=O)c2cccc([N+](=O)[O-])c2)n1` gave D1 potentiator 0, D1 agonist 2, TRHR PAM 36*, TRHR ag 0 and D1 antagonist -1.
For CCC(=O)Nc1ccc(S(=O)(=O)Nc2ccccn2)cc1 the results were D1 potentiator 6, D1 agonist 5, TRHR PAM 0, TRHR ag 2 and D1 antagonist -1.
`COc1ccc(-c2nc3cccc(C)n3c2NCc2ccco2)cc1OC` gave D1 potentiator -8, D1 agonist 0, TRHR PAM -2, TRHR ag 0 and D1 antagonist -31*.
`COc1ccc(-c2cc3nc(C)c(CCC(=O)Nc4cccc(C(F)(F)F)c4)c(C)n3n2)c(OC)c1` gave D1 potentiator -2, D1 agonist 0, TRHR PAM 32*, TRHR ag 0 and D1 antagonist -20.
Screening Cc1cccc(C)c1OCC(=O)N=Nc1c(O)[nH]c2ccc(Br)cc12 returned D1 potentiator -4, D1 agonist 1, TRHR PAM 3, TRHR ag 0 and D1 antagonist 15.
`CCCCCCOc1ccc(N2C(=O)CC(SCCN)C2=O)cc1` (stereo not given) gave D1 potentiator -8, D1 agonist 64*, TRHR PAM 6, TRHR ag 1 and D1 antagonist -16.
Screening Cn1cc(C(c2ccccc2OCC(=O)O)c2cn(C)c3ccccc23)c2ccccc21 returned D1 potentiator 2, D1 agonist 5, TRHR PAM -6, TRHR ag 0 and D1 antagonist -1.
O=C(O)c1ccc(Nc2ncnc3c2cnn3Cc2ccccc2)cc1 was read as D1 potentiator -1, D1 agonist 6, TRHR PAM 3, TRHR ag 0 and D1 antagonist -46*.
Screening Cc1cc(CNC(=O)COc2ccc(F)cc2)c2ccccc2n1 returned D1 potentiator -10, D1 agonist 9, TRHR PAM -1, TRHR ag -1 and D1 antagonist 12.
`COc1ccc(N(C)S(=O)(=O)c2cccc(C(=O)NCC3CCCO3)c2)cc1` (stereo not given) gave D1 potentiator 2, D1 agonist -1, TRHR PAM 8, TRHR ag -1 and D1 antagonist -1.
Screening Cc1cc(OCCSc2nnc(-c3cccs3)n2C)ccc1Cl returned D1 potentiator -13, D1 agonist 35*, TRHR PAM 6, TRHR ag 0 and D1 antagonist -20.
COCCCNc1ncnc2c1cnn2-c1ccc(F)cc1 was read as D1 potentiator -2, D1 agonist -1, TRHR PAM 2, TRHR ag 0 and D1 antagonist -8.
`COc1ccccc1C(CNC(=O)CNC(=O)c1ccc(C)c(C)c1)N1CCCC1` (stereo not given) gave D1 agonist 4, TRHR PAM 1, TRHR ag 0 and D1 antagonist -20.
